KCNQ2 enhance – potentiators of rat KCNQ2 potassium channel; Potassium voltage-gated channel subfamily KQT member 2 (Rattus norvegicus), O88943; CHO-K1 KCNQ2, FluxOR thallium flux fluorescence; stronger effect = higher value; B-score at 10 µM; actives 0.54% (n = 310,000);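 active = fluorescence ratio B-score at least 3 SD of library B-scores, with initial fluorescence B-score within 3 of them, cut at about 5.3 in these data; same plate scores as AID 2156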;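 also: B-score of peak minus minimum over baseline fluorescence ratio after K+ and Tl+ stimulus; positive B-score means potentiation of KCNQ2 with more thallium influx and brighter signal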
Target sequence (O88943 whole entry, looked up): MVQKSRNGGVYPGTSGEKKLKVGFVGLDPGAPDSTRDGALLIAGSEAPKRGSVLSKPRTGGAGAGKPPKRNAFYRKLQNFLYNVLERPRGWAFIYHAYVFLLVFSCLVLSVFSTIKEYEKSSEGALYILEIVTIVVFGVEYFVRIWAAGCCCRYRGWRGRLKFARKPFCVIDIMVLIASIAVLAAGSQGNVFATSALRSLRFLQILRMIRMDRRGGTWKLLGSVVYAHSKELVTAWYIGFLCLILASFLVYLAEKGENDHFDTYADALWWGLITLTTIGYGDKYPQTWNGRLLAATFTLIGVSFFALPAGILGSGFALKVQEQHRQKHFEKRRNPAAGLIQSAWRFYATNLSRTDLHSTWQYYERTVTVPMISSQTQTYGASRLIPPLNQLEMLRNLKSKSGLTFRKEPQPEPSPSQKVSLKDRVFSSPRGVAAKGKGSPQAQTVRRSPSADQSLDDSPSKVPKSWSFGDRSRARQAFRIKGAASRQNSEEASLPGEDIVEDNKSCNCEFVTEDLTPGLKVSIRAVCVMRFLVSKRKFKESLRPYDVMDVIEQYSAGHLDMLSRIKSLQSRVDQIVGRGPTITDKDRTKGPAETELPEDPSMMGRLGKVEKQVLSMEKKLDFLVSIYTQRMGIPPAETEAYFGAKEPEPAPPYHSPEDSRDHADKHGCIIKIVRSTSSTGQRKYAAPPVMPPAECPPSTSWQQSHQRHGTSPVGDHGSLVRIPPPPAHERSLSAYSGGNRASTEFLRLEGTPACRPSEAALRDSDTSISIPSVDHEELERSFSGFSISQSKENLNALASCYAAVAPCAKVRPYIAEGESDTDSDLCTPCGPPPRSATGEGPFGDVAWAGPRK
KCNQ2 inh – rat KCNQ2 potassium channel inhibitors, primary screen, cell-based, CHO-K1, FluxOR thallium flux, B-score. actives 1.1% (n = 310,000). B-score at 10 µM. 20 min; stronger effect = lower value. Potassium voltage-gated channel subfamily KQT member 2 (Rattus norvegicus), O88943. AID 2156, 2009;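 active = fluorescence ratio B-score at most minus 3 library SDs, with starting brightness B-score within 2 library SDs, cut at about -5.5 in these data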
Kir21 conf inh – mouse Kir2.1 channel blockers, retest, confirmation, cell-based, FluxOR thallium flux, duplicate; Tl flux remaining, % of negative control (stronger effect = lower value), % at 10 µM; shares compounds with KCNQ2 enhance; Kir2.1-expressing cells, FluxOR thallium flux fluorescence; stronger effect = lower value; actives 41% (n = 2,300); AID 2032, 2009;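 active = Primary-screen hit whose thallium flux fell at least 3 control SD below untreated wells in both duplicates, with normal baseline fluorescence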;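 also: 0% = blank wells without stimulus and 100% = stimulated no-compound controls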
HEK293 Tl flux – parental HEK293 activity in Kir2.1 inhibitor counter-screen; shares compounds with KCNQ2 enhance; parental HEK293 cells, FluxOR thallium flux fluorescence; 0% = unstimulated blank wells; FluxOR signal as % of negative control (100 = no effect), % at 10 µM; actives 19% (n = 2,300); AID 2105;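 active = dye signal at least 3 control SD above or below untreated wells in both duplicates, raw fluorescence within 3, either direction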;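 also: percent is based on the flux ratio of peak minus minimum fluorescence over baseline F0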
CHO-K1 ctr – nonspecific thallium flux increase in parental CHO-K1, confirmation, counter-screen for KCNQ2 potentiator project, cell-based, FluxOR thallium flux, duplicate; shares compounds with KCNQ2 enhance; parental CHO-K1 cells, FluxOR thallium flux fluorescence; zero = vehicle mean+3SD, 100% = vehicle-minus-blank window; activity increase over 3SD of controls, % at 10 µM; actives 43% (n = 1,200);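 active = signal rise of at least 3 SD above the untreated control mean, in both duplicate wells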;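 also: counter screen of KCNQ2 potentiator hits so any rise reflects channel-independent effects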
KCNQ1 sel pot – human KCNQ1 channel potentiation off-target, confirmation, selectivity assay for KCNQ2 potentiator project, cell-based, CHO, FluxOR thallium flux; shares compounds with KCNQ2 enhance; CHO KCNQ1 stable, FluxOR thallium flux fluorescence; beyond 3SD, as % of vehicle-control signal; activation over 3SD threshold, % at 10 µM; AID 2283, 2010; actives 28% (n = 1,200);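 active = fluorescence ratio rise of at least 3 SD of vehicle wells above their mean, in both replicate wells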;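 also: 0% = vehicle mean plus 3 SD and 100% = vehicle minus unstimulated blank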
KCNQ2 pot confirm – rat KCNQ2 channel potentiators, confirmation, cell-based, CHO, FluxOR thallium flux, duplicate; shares compounds with KCNQ2 enhance; CHO-KCNQ2 cells, FluxOR thallium flux fluorescence; potentiation, less the hit threshold, % at 10 µM; actives 68% (n = 1,200); AID 2287, 2010;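 active = fluorescence ratio rising 3 SD or more over the vehicle control mean in both replicates, plus primary screen hit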;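 also: peak minus minimum thallium fluorescence divided by baseline after K/Tl stimulus; 0% = vehicle mean plus 3 SD and 100% = vehicle minus unstimulated blank difference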
Kir2-1 sel – mouse Kir2.1 channel activation off-target, confirmation, selectivity assay for KCNQ2 potentiator project, cell-based, HEK293, FluxOR thallium flux; shares compounds with KCNQ2 enhance; HEK293 Kir2.1, FluxOR thallium flux fluorescence; activity over 3SD threshold, % at 10 µM; actives 2% (n = 1,200); AID 2345, 2010;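 active = fluorescence ratio rise of at least 3 SD above the vehicle-control mean, seen in both replicates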;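 also: 0% = vehicle mean plus 3 SD and 100% = vehicle minus no-stimulus blank window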
KCNQ2 W236L MoA – potentiators of retigabine-insensitive KCNQ2 W236L, mechanism study for KCNQ2 potentiator project, cell-based, rat KCNQ2 W236L, CHO, automated patch clamp; shares compounds with KCNQ2 enhance; automated patch clamp current; current increase over 3SD of negative controls (%), stronger effect = higher value, % at 25 µM; actives 10% (n = 940); AID 2558, 2010;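 active = current increase at least 3 SD of the untreated controls above them in both duplicate recordings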
* marks the source's active call; other numbers are inactive results. Shown are actives, neighbours in structure and some others; about 1.6% of the full set was active somewhere.

For Cc1c(-c2ccccc2)sc2nc[nH]c(=S)c12 the results were KCNQ2 enhance 10*, KCNQ2 inh inactive, Kir21 conf inh inactive, HEK293 Tl flux inactive, CHO-K1 ctr -14, KCNQ1 sel pot -10, KCNQ2 pot confirm 6.5*, Kir2-1 sel -41 and KCNQ2 W236L MoA inactive.
O=C(c1ccccc1)N1CCCCC(S(=O)(=O)c2ccc3ccccc3c2)C1=O (stereo not given) was read as KCNQ2 inh inactive.
Screening Cc1ccc(C)c(N=Nc2ccc(O)c3ncccc23)c1 returned KCNQ2 enhance 2.4 and KCNQ2 inh inactive.
`CCCn1nnnc1NCc1cccc(OC)c1` gave KCNQ2 inh inactive.
For C/C(=N\NC(=O)CN1CCN(Cc2ccc(C)cc2)CC1)c1ccncc1 the results were KCNQ2 enhance 0.62 and KCNQ2 inh inactive.
`O=C(NC(=S)Nc1nc(-c2ccc([N+](=O)[O-])cc2)cs1)c1ccco1` gave KCNQ2 enhance 10*, KCNQ2 inh inactive, Kir21 conf inh inactive, HEK293 Tl flux 168%*, CHO-K1 ctr -7, KCNQ1 sel pot 44*, KCNQ2 pot confirm -7 and Kir2-1 sel -27.
For O=C(CSc1nc2ccccc2c(=O)n1CC1CCCCC1)N1CCOCC1 the results were KCNQ2 inh inactive.
For N=c1n(CCN2CCCCC2)c2ccccc2n1CC(O)c1ccc(Cl)c(Cl)c1 (stereo not given) the results were KCNQ2 inh inactive, Kir21 conf inh 36%* and HEK293 Tl flux 64%*.
For CC(=O)N(CCC(c1ccccc1)c1ccco1)Cc1cccs1 (stereo not given) the results were KCNQ2 enhance -7.8, KCNQ2 inh -7.8*, Kir21 conf inh 47%* and HEK293 Tl flux inactive.
`O=C(COc1c(Br)cc(Br)cc1Br)N/N=C/c1ccco1` gave KCNQ2 enhance 6.3*, KCNQ2 inh inactive, Kir21 conf inh inactive, HEK293 Tl flux inactive, CHO-K1 ctr -3, KCNQ1 sel pot -8, KCNQ2 pot confirm -4 and Kir2-1 sel -20.
For Cc1ccc(-n2nnnc2SCC(=O)NC2CCCc3ccccc32)cc1 (stereo not given) the results were KCNQ2 inh inactive.
For O=C(Cn1c(=O)n(CC(=O)NCc2ccccc2)c2ccccc21)NCc1ccccc1 the results were KCNQ2 inh inactive.
Screening Cc1ccc(/C=C/C(=O)c2ccc(C)cc2)cc1 returned KCNQ2 inh inactive.
Cc1ccc(S(=O)(=O)O/N=C2\CCCc3ccccc32)cc1 was read as KCNQ2 enhance 1.5 and KCNQ2 inh inactive.
`c1ccc(CCNCCCOc2cccc3ccccc23)cc1` gave KCNQ2 inh inactive, Kir21 conf inh 14%* and HEK293 Tl flux inactive.
For COc1ccc(NC(=O)CN2C(=O)NC3(CCCC3)C2=O)c(OC)c1 the results were KCNQ2 inh inactive.
`CCn1c(/C=C/c2ccccc2)nc2ccccc21` gave KCNQ2 inh inactive.
Screening COc1cccc(CC(=O)Nc2ccccc2N2CCCC2)c1 returned KCNQ2 enhance 6.1*, KCNQ2 inh inactive, Kir21 conf inh 50%*, HEK293 Tl flux inactive, CHO-K1 ctr -9, KCNQ1 sel pot 18*, KCNQ2 pot confirm 17*, Kir2-1 sel -92 and KCNQ2 W236L MoA inactive.
For CCC(C)c1ccccc1OCCCCN1CCCC1 (stereo not given) the results were KCNQ2 enhance 1.3 and KCNQ2 inh inactive.
Cc1ccc(NC(=O)COc2ccccc2CNC(C)(C)CC(C)(C)C)cc1 was read as KCNQ2 inh inactive, Kir21 conf inh 44%* and HEK293 Tl flux inactive.
For Cc1cccc(OCC(=O)NCCCNC(=O)c2ccco2)c1 the results were KCNQ2 enhance 2.1 and KCNQ2 inh inactive.
CN(C)c1nc(N/N=C/c2c[nH]c3ccccc23)nc(N2CCOCC2)n1 was read as KCNQ2 enhance 1.7 and KCNQ2 inh inactive.
For O=C1NC(c2ccccc2)Nc2c1sc(=S)n2-c1ccccc1 (stereo not given) the results were KCNQ2 inh inactive.
For O=C(OCC(O)COC(=O)c1cccnc1)c1cccnc1 the results were KCNQ2 enhance 0.18 and KCNQ2 inh inactive.
`CCOC(=O)COc1ccc2ccccc2c1/C=C/[N+](=O)[O-]` gave KCNQ2 inh inactive.
For COc1cccc(OC)c1OCCOc1ccccc1OC(C)C the results were KCNQ2 inh inactive, Kir21 conf inh 41%* and HEK293 Tl flux inactive.
CC(C)CCNC(=O)CO/N=C/c1ccccc1OC(F)F was read as KCNQ2 enhance 0.15 and KCNQ2 inh inactive.
Cc1ccc(C(C)NC(=O)c2cccs2)cc1C (stereo not given) was read as KCNQ2 enhance 8.5*, KCNQ2 inh inactive, Kir21 conf inh inactive, HEK293 Tl flux inactive, CHO-K1 ctr -9, KCNQ1 sel pot 13*, KCNQ2 pot confirm 2.3*, Kir2-1 sel -29 and KCNQ2 W236L MoA inactive.
For Cc1onc(-c2ccccc2)c1CNS(=O)(=O)c1cccc(Cl)c1 the results were KCNQ2 enhance 0.47, KCNQ2 inh inactive, Kir21 conf inh 58%* and HEK293 Tl flux inactive.
Screening CC(C)OC(=O)/C(=C/c1ccc2c(c1)c1ccccc1n2C)NC(=O)c1ccccc1 returned KCNQ2 inh inactive.
CCOC(=O)c1c(N)sc(-c2ccccc2)c1C was read as KCNQ2 inh inactive.

Bioassay records as filed in PubChem.
